Bioassay records: PubChem, National Center for Advancing Translational Sciences (NCATS)
Only a selection was taken, and hits are over-represented in it overall.
KDM5B inh = blocks human KDM5B histone demethylase activity; Potency, µM (doses to about 57.7 µM), usual class: inhibitors; 220,000 compounds, 2.6% hits; KDM5B demethylase, FDH-coupled NADH fluorescence (FDH is formaldehyde dehydrogenase); Q9UGL1; active = well fitted inhibition curve with a large enough effect; also: 0% is about no effect; nearly all actives have a fitted effect of over 70% in size
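Inhibition is measured as reduced NADH fluorescence generation from FDH coupling to formaldehyde release. Truncated KDM5BΔAP at 200 nM final acts on H3K4me3 peptide (12.5 µM in substrate mix) in pH 7.5 HEPES buffer with Tween-20, 30 min, room temperature.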
* = called active by the depositor; i = inactive. Potency is read from the fitted curve at half-maximal effect.

SMILES	KDM5B inh
O=C(NCc1ccccc1)N1Cc2[nH]cnc2C[C@H]1c1nc(-c2ccc3c(c2)OCO3)no1	i
CCc1nc(-c2c3n(c(=O)n(Cc4cc(F)cc(F)c4)c2=O)CCCC3)no1	i
Cn1nccc1CN1CCC2(CC1)CC(=O)c1ccccc1O2	28.2µM*
CCN(C(=O)CN(C)S(=O)(=O)c1cc2c(cc1C)NC(=O)C(C)O2)c1ccc(OC)cc1 (configuration not stated)	i
CCN(CC)c1nc2ccccc2nc1C(=O)Nc1ccc(OC)cc1	i
O=C(NCCc1csc2nc(-c3ccccc3F)nn12)c1ccco1	i
O=C(CS(=O)(=O)c1ccc(Br)cc1)c1ccccc1	i
O=C(c1ccsc1)N1CCc2c(nc3cc[nH]n3c2=O)C1	25.1µM*
COc1ccc(OC)c(-n2c(-c3ccc(F)cc3)cn3c4c(=O)[nH]c(=O)n(C)c4nc23)c1	i
CCn1cnnc1-c1nn(C)c2c1CN(C(=O)c1n[nH]c(=O)c3ccccc13)CC2	i
O=C1CCC2(CCCO2)CCN1Cc1ccc(C(F)(F)F)c(F)c1 (configuration not stated)	i
O=C(c1ccccc1C(F)(F)F)N1CCC2(C1)C(=O)Nc1ccccc12 (configuration not stated)	i
CC(NC(=O)C1CCN(c2nc3ccccc3o2)CC1)c1ccccc1 (configuration not stated)	i
COCC(=O)N[C@@H]1CN(Cc2ccc(F)cc2Cl)C[C@H]1CO	i
CN1CC2(CCN(Cc3cccn3C)CC2)CC1C(=O)N1CCOCC1 (configuration not stated)	15.8µM*
O=S(=O)(Nc1nc2ccccc2nc1N1CCN(c2ncccn2)CC1)c1ccccc1	i
C=CCOC(=O)Nc1nc2c(s1)C[C@@H]1[C@](C)(CO)[C@H](O)CC[C@@]1(C)[C@@H]2CC(=O)N1CCCCC1	i
NCC(=O)N1CCC2(CC1)C(=O)NCN2C(=O)c1ccc(Cl)cc1	i
O=Cc1ccccc1-c1cccc(Cl)c1	i
O=C(Cc1ccccc1)NC1CCCc2c1[nH]c1ccccc21 (configuration not stated)	i
CCOc1ccccc1NC(=O)C1CCN(c2nc3ccccc3o2)CC1	i
CC(=O)Nc1ccc(CN2CCC3(CC2)CNC(=O)c2ccccc2O3)cc1	i
O=c1[nH]cccc1NS(=O)(=O)c1ccc(Cl)cc1	i
CC(O)c1cc2n(n1)CCN(C(=O)c1nc3ccccc3n(C)c1=O)C2 (configuration not stated)	25.1µM*
CCCc1cc(NCCN(C)C)n2nc(C)c(-c3ccccc3)c2n1	i
SMILES	KDM5B inh
CCCS(=O)(=O)N[C@@H]1CN(c2ncccn2)C[C@H]1CN(C)C	28.2µM*
COCCn1ncc(N2CCC(C(=O)N(C)CC(=O)Nc3ccc(F)cc3)C2)cc1=O (configuration not stated)	i
O=C(NCCn1cccn1)C1CCC(=O)N(CC2CCCCC2)C1 (configuration not stated)	i
CN1CCN(c2ccc(-c3cccc(N)c3)nn2)CC1	i
CNC(=O)N1CCc2c(sc3ncnc(NCCCOC)c23)C1	i
COc1ccc(NC(=O)Nc2ccc(C)n(CC(=O)Nc3ccc(C)c(C)c3)c2=O)cc1	17.8µM*
CC(C)(CNc1nc(-c2ccccc2)nc2ccccc12)N1CCOCC1	i
Cc1cc(C)c(NC(=O)C(C)OC(=O)c2ccc3ccccc3n2)c(C)c1 (configuration not stated)	i
CC(C)c1cc(C(=O)N2CC[C@H](N3CCOCC3)[C@H](CCCO)C2)nc(N)n1	i
CC(=O)Nc1cccc(C(=O)NC2CCCN(c3cc(-c4ccc(Cl)cc4)[nH]n3)C2)c1 (configuration not stated)	i
CC(NCCC(=O)N1CCN(c2ncccn2)CC1)c1ccc(Cl)cc1Cl (configuration not stated)	i
O=C(CCC(F)(F)F)NC1CC(=O)N(Cc2ccccc2Cl)C1 (configuration not stated)	i
COc1ccc(C(=O)N2CCCN(c3cc(-c4ccccc4)[nH]n3)CC2)c(C)c1	i
Cc1ccccc1C(=O)NC1CCCN(c2nc3ncccc3o2)C1 (configuration not stated)	i
CN(C)C[C@@H]1CN(c2ncccn2)C[C@H]1NS(=O)(=O)Cc1ccc(F)cc1	25.1µM*
COCCCNC(=S)NNC(=O)c1cc(C2CC2)nc2ccccc12	i
Cc1cc2ccccc2n1CC(=O)NCCCCCC(=O)O	i
N#Cc1cccc(C(=O)NCc2nnc3ccc(-c4ccc(F)cc4)nn23)c1	28.2µM*
O=C(c1ccc(F)cc1Cl)N1CCc2c(nc3cc[nH]n3c2=O)C1	28.2µM*
Cn1nc(CN2CCN(c3ccncc3)CC2)c2c(Cl)cccc21	i
N#Cc1cc2c(=O)n(CCCCN3CCCC3)ccc2[nH]c1=O	28.2µM*
OCC1(CC2CC2)CCCN(Cc2ccccc2OC(F)F)C1 (configuration not stated)	i
COc1cccc(CC(=O)N[C@H](C)c2onc(-c3ccc(F)cc3)c2C(=O)O)c1	i
CN(C)c1cccc(C(=O)NC2CCN(c3cnn(C)c(=O)c3)CC2)c1	25.1µM*
Cn1c(CNC(=O)CC2CCOCC2)nc2ccccc21	i
COc1ccc(-c2cnc3[nH]cc(CC(=O)N4CCCC4)c3c2)cc1	35.5µM*
O=C(NC1CCCN(c2cc(-c3ccccc3)[nH]n2)C1)c1ccc(Br)cc1 (configuration not stated)	i
O=C(c1occc1-c1ccccc1)N1CCN(S(=O)(=O)c2c(F)cccc2F)CC1	i
